According to PubChem BioAssay (NCI):
About 83,000 compounds went through this panel and 20% of them were active in at least one assay; those are over-represented in the sample as a whole.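 Cell lines were cultured in 96-well plates, exposed to a single compound concentration, and assessed for percent growth 48 hours later.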 Values without a mark were called inactive. Activity calls are given as the source filed them. How the source made its calls: active means growth percent below 10; inactive means the rest.

Each molecule was assayed on HL-60(TB) leukemia (assay: NCI-60 one-dose screen, 48 h (100 = growth as untreated, 0 = no growth, -100 = all killed)). Conditions: 10 µM unless noted.

Compound | growth
Fc1ccc(C(c2ccc(F)cc2)C(Cl)Cl)cc1 | 85.7%
CCN(CC)CC(=O)Nc1cccc(C(=O)OC(C)C)c1 | 93%
CCOC(=O)C1=C(C)NC(C)=C(C(=O)OCC)C1c1cc(Br)c(O)c(OC)c1 | 6.74% (active)
Nc1nccc(Nc2ccccc2)n1 | 105%
CCO/C=N/NC(=O)c1ccncc1 | 102%
C=C(C)[C@@H]1CC[C@]2(C)[C@H](CC=C3[C@@H]4CC(C)(C)CC[C@]4(C(=O)OC)CC[C@]32C)[C@@]1(C)CC/C(N)=N/O | 2.39% (active)
CC(=O)N1CC(Nc2ccc(OC(F)(F)F)cc2)=CC1=O | -8.58% (active)
Cc1ccc(SCN2CCN(c3cccc(Cl)c3)CC2)cc1 | 111%
Oc1ccc(-c2nn(-c3ccccc3)cc2-c2nc3ccccc3s2)cc1 | 104%
CCOC(=O)c1c(NC(=O)c2ccccc2)sc2c3c(ccc12)OCN(C)C3 | -62.5% (active)
COc1ccc(/C=C/c2nc3ccccc3nc2/C=C/c2ccc(OC)cc2)cc1 | 105%
Cc1ccccc1N1C(c2ccccc2)=NNC12C=CC(=O)C=C2Cl (stereo not given) | 82.4%
O=C(COc1ccc(/C=C2\Cc3ccc(Cl)cc3C2=O)cc1)Nc1nc2ccccc2s1 | 117%
CCCCCCCCCCC1CO1 (stereo not given) | 104%
N#Cc1c(-c2cccc(Cl)c2)cc(-c2cccnc2)[nH]c1=O | 66.9%
S=c1[nH]cccc1-c1nnc2n1Nc1nc3ccccc3cc1CS2 | 105%
Cc1nc([C@H]2CC[C@H]3[C@@H]4CCC5=CC(=O)CC[C@]5(C)[C@H]4CC[C@]23C)cs1 | 4.93% (active)
CC(=O)OC1Oc2ccccc2-c2oc(=O)c(-c3ccc(F)cc3)cc21 (stereo not given) | 97.3%
NC(=O)c1cccc(-c2ccc(S(=O)(=O)Nc3ccc4c(c3)N(C(=O)C3CC3)CCC4)cc2)c1 | 1.43% (active)
NNC(=S)N/N=C/c1ccccn1 | 1% (active)

Compound | growth
COc1ccc(-c2cc(-c3cc(OC)c(OC)c(OC)c3)c(C#N)c(=O)n2CCCCCC(=O)NO)cc1 | 103%
Cc1cc[n+](CCCC[n+]2ccc(C)cc2)cc1 | 94.5%
COc1ccc(S(=O)(=O)NCCCNc2nccc(-n3ccc4cccnc43)n2)cc1 | 104%
COc1cc(/C=C/C(=O)Nc2ccc3c(c2)/C(=C\c2cccn2C)C(=O)N3)cc(OC)c1OC | 40.6%
Cc1ncc(-c2ccoc2)c(NC2CCCCCC2)n1 | 96.1%
O=C(c1c[nH]c2ccccc12)c1n[nH]c(=S)n1-c1ccc([N+](=O)[O-])cc1 | 61.4%
O=C(N/N=C/c1cccc(O)c1O)c1ccccc1 | 19.1%
COc1cc(NC(=O)CCSc2nc3ccc(Cl)cc3c(=O)n2Cc2ccccc2)cc(OC)c1OC | 99.6%
CC(=O)OCc1cc(-c2nc3ccccc3[nH]c2=O)nn1-c1ccc(Cl)cc1 | 84.5%
CCOC(=O)c1cnc2c(N=Nc3ccc(OC)cc3)c(N)nn2c1N | 96.2%
Cc1cc(Cl)ccc1Nc1nc(C(F)(F)F)ccc1C(=O)N/N=C/c1ccc(F)cc1 | -35.6% (active)
CCCCN(CC)CC(CC)Nc1cc(OC)cc2cccnc12 (stereo not given) | 126%
C[C@@H]1C=C2C(=O)O[C@@H]3CC[C@H](C1)[C@]23O | 72.4%
O=[N+]([O-])c1cccc2nsnc12 | 104%
O=c1cc(CSc2nnc(SCc3cc(=O)oc4c3ccc3ccccc34)o2)c2ccc3ccccc3c2o1 | 97.8%
Clc1ccccc1Nc1nnc(-c2ccncc2)s1 | 79.1%
CS(=O)CCCCCN=C=S (stereo not given) | -33.9% (active)
O=C(Oc1cccc2ccccc12)Oc1cccc2ccccc12 | 88.4%
O=C1/C(=C/c2ccc(F)cc2)C=C(c2ccccc2)N1CCc1ccccc1 | 81%
O=c1[nH]c(=O)c2cc(Cl)cc(Cl)c2[nH]1 | 100%
